# PubChem BioAssay (EPA / NIEHS)
# The source made the active and inactive calls. How the source made its calls: active means hit-call score of the fitted dose curve at least 0.9, where 1 is the maximum; inactive means score below 0.9.
# Legend:
# [1] = BSK_CASM3C_Proliferation: Cell Proliferation Assessment in the BioMAP Diversity Plus: CASM3C Assay (AID 2283047); settings: primary human coronary artery smooth muscle cells;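 further: sulforhodamine B total protein stain as relative cell number at 560 nm; sub-confluent cells exposed 48 h before staining; fitted both ways against DMSO so gain or loss of cell number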
# [2] = read-out: Monokine induced gamma interferon (MIG), CXCL9 (gene 4283); assay: BSK_CASM3C_MIG: BioMAP Diversity Plus: CASM3C Assay for Monokine induced gamma interferon (MIG) Biomarker Activity (AID 2283048); settings: primary human coronary artery smooth muscle cells; actives raise or lower the signal;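 further: MIG protein level measured by ELISA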
# [3] = read-out: serum amyloid A (SAA), SAA1 (gene 6288); assay: BSK_CASM3C_SAA: BioMAP Diversity Plus: CASM3C Assay for serum amyloid A (SAA) Biomarker Activity (AID 2283049); settings: primary human coronary artery smooth muscle cells; actives raise or lower the signal
# [4] = BSK_CASM3C_SRB: Viability Assessment in the BioMAP Diversity Plus: CASM3C Assay (AID 2283050); settings: primary human coronary artery smooth muscle cells;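 further: cells exposed to compound for 24 h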
# [5] = read-out: Thrombomodulin, THBD (gene 7056); assay: BSK_CASM3C_Thrombomodulin: BioMAP Diversity Plus: CASM3C Assay for Thrombomodulin Biomarker Activity (AID 2283051); settings: primary human coronary artery smooth muscle cells; actives raise or lower the signal;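 further: thrombomodulin protein level measured by ELISA 24 h after dosing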
# [6] = read-out: Tissue Factor, F3 (gene 2152); assay: BSK_CASM3C_TissueFactor: BioMAP Diversity Plus: CASM3C Assay for Tissue Factor Biomarker Activity (AID 2283052); settings: primary human coronary artery smooth muscle cells; actives raise or lower the signal;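 further: cell surface tissue factor protein level read by ELISA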
# [7] = read-out: Interferon-gamma inducible Protein 10 (IP10), CXCL10 (gene 3627); assay: BSK_hDFCGF_IP10: BioMAP Diversity Plus: hDFCGF Assay for Interferon-gamma inducible Protein 10 (IP10) Biomarker Activity (AID 2283053); settings: primary human foreskin fibroblasts; actives raise or lower the signal
# How it was run: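 ELISA read-out of IP-10 (CXCL10) from primary human skin fibroblasts, 24 h after compound addition. Gain or loss of signal versus DMSO baseline, bidirectional curve fitting.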
# [8] = read-out: Urokinase-type plasminogen activator receptor (uPAR), PLAUR (gene 5329); assay: BSK_CASM3C_uPAR: BioMAP Diversity Plus: CASM3C Assay for Urokinase-type plasminogen activator receptor (uPAR) Biomarker Activity (AID 2283054); settings: primary human coronary artery smooth muscle cells; actives raise or lower the signal;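 further: cell-surface uPAR protein level quantified by ELISA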
# [9] = read-out: Vascular cell adhesion molecule 1 (VCAM1), VCAM1 (gene 7412); assay: BSK_CASM3C_VCAM1: BioMAP Diversity Plus: CASM3C Assay for Vascular cell adhesion molecule 1 (VCAM1) Biomarker Activity (AID 2283055); settings: primary human coronary artery smooth muscle cells; actives raise or lower the signal;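 further: VCAM-1 protein level quantified by ELISA on the cells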
# [10] = read-out: Collagen III, COL3A1 (gene 1281); assay: BSK_hDFCGF_CollagenIII: BioMAP Diversity Plus: hDFCGF Assay for Collagen III Biomarker Activity (AID 2283056); settings: primary human foreskin fibroblasts; actives raise or lower the signal
# How it was run: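 Cells: human foreskin fibroblasts, primary. Dosing followed by 24 h incubation, then ELISA for collagen III. Both increases and decreases scored relative to DMSO.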
# [11] = read-out: Epidermal growth factor receptor (EGFR), EGFR (gene 1956); assay: BSK_hDFCGF_EGFR: BioMAP Diversity Plus: hDFCGF Assay for Epidermal growth factor receptor (EGFR) Biomarker Activity (AID 2283057); settings: primary human foreskin fibroblasts; actives raise or lower the signal
# How it was run: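 ELISA readout of EGFR on human dermal fibroblasts (primary foreskin cells), 24 h post-dosing; bidirectional curve fit vs DMSO baseline, gain or loss of signal scored.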
# [12] = read-out: Macrophage colony-stimulating factor (MCSF), CSF1 (gene 1435); assay: BSK_hDFCGF_MCSF: BioMAP Diversity Plus: hDFCGF Assay for Macrophage colony-stimulating factor (MCSF) Biomarker Activity (AID 2283060); settings: primary human foreskin fibroblasts; actives raise or lower the signal
# How it was run: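 M-CSF levels, determined by ELISA, are taken at 24 h after dosing human skin fibroblasts. Responses in either direction are fitted with DMSO serving as the baseline.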
# [13] = BSK_hDFCGF_SRB: Viability Assessment in the BioMAP Diversity Plus: hDFCGF Assay (AID 2283061); settings: primary human foreskin fibroblasts;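 further: cells exposed to compound for 24 h before the read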
# How it was run: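 Cells were dosed with test chemical, cultured 24 h, fixed with 10% TCA, then stained with 0.1% SRB and read at 560 nm. The fibroblasts were human foreskin primary cells, and DMSO served as baseline.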
# [14] = read-out: TIMP metallopeptidase inhibitor 1 (TIMP1), TIMP1 (gene 7076); assay: BSK_hDFCGF_TIMP1: BioMAP Diversity Plus: hDFCGF Assay for TIMP metallopeptidase inhibitor 1 (TIMP1) Biomarker Activity (AID 2283062); settings: primary human foreskin fibroblasts; actives raise or lower the signal
# How it was run: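 Fibroblasts from human foreskin are treated with test chemical and harvested at 24 h. TIMP-1 is quantified by ELISA, and gain or loss of signal is scored against DMSO.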
# [15] = read-out: Monokine induced gamma interferon (MIG), CXCL9 (gene 4283); assay: BSK_hDFCGF_MIG: BioMAP Diversity Plus: hDFCGF Assay for Monokine induced gamma interferon (MIG) Biomarker Activity (AID 2283063); settings: primary human foreskin fibroblasts; actives raise or lower the signal
# How it was run: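 MIG signal, determined by ELISA, reflects 24 h chemical exposure of human skin primary fibroblasts. DMSO serves as negative control and baseline.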
# [16] = read-out: Matrix Metallopeptidase 1 (MMP1), MMP1 (gene 4312); assay: BSK_hDFCGF_MMP1: BioMAP Diversity Plus: hDFCGF Assay for Matrix Metallopeptidase 1 (MMP1) Biomarker Activity (AID 2283064); settings: primary human foreskin fibroblasts; actives raise or lower the signal
# How it was run: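 MMP1 levels quantified by ELISA 24 h after dosing human dermal fibroblast cultures, with parallel SRB total-protein staining for overt cytotoxicity. Data fitted in both directions against DMSO baseline.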
# [17] = read-out: Vascular cell adhesion molecule 1 (VCAM1), VCAM1 (gene 7412); assay: BSK_hDFCGF_VCAM1: BioMAP Diversity Plus: hDFCGF Assay for Vascular cell adhesion molecule 1 (VCAM1) Biomarker Activity (AID 2283065); settings: primary human foreskin fibroblasts; actives raise or lower the signal;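 on AC50: VCAM-1 protein level quantified by ELISA after 24 h chemical exposure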
# How it was run: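 Cells are dosed, cultured for 24 h, then VCAM-1 is quantified by ELISA; signal increases and decreases are both fitted relative to DMSO.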
# [18] = read-out: Plasminogen activator inhibitor-1 (PAI1), SERPINE1 (gene 5054); assay: BSK_hDFCGF_PAI1: BioMAP Diversity Plus: hDFCGF Assay for Plasminogen activator inhibitor-1 (PAI1) Biomarker Activity (AID 2283066); settings: primary human foreskin fibroblasts; actives raise or lower the signal
# How it was run: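 ELISA readout of PAI-1 from primary human skin fibroblast cultures, 24 h after compound addition. Gain or loss of signal was fitted bidirectionally against DMSO baseline.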
# [19] = read-out: Intercellular Adhesion Molecule 1 (ICAM1), ICAM1 (gene 3383); assay: BSK_KF3CT_ICAM1: BioMAP Diversity Plus: KF3CT Assay for Intercellular Adhesion Molecule 1 (ICAM1) Biomarker Activity (AID 2283067); settings: primary human keratinocytes with fibroblasts; actives raise or lower the signal
# How it was run: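 Dose the keratinocyte/fibroblast co-culture, wait 24 h, measure ICAM-1 by ELISA, then fit increases or decreases against DMSO. Cytotoxicity is checked in parallel cultures by SRB total-protein staining.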
# [20] = read-out: Interferon-gamma inducible Protein 10 (IP10), CXCL10 (gene 3627); assay: BSK_KF3CT_IP10: BioMAP Diversity Plus: KF3CT Assay for Interferon-gamma inducible Protein 10 (IP10) Biomarker Activity (AID 2283068); settings: primary human keratinocytes with fibroblasts; actives raise or lower the signal
# How it was run: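 ELISA read-out of IP-10 after 24 h chemical dosing of human skin primary co-culture (keratinocytes, foreskin fibroblasts). Gain or loss of signal relative to DMSO, bidirectional curve fit.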
compound,measurement,setting,value
CC(C)C(=O)C(C)C,outcome,[1],inactive
same,outcome,[2],inactive
same,outcome,[3],inactive
same,outcome,[4],inactive
same,outcome,[5],inactive
same,outcome,[6],inactive
same,outcome,[7],inactive
same,outcome,[8],inactive
same,outcome,[9],inactive
same,outcome,[10],inactive
same,outcome,[11],inactive
same,outcome,[12],inactive
same,outcome,[13],inactive
same,outcome,[14],inactive
same,outcome,[15],inactive
same,outcome,[16],inactive
same,outcome,[17],inactive
same,outcome,[18],inactive
same,outcome,[19],inactive
same,outcome,[20],inactive
C=CC=CC=CCCCCC,AC50,[1],5 µM (active)
same,outcome,[2],inactive
same,outcome,[3],inactive
same,outcome,[4],inactive
same,outcome,[5],inactive
same,outcome,[6],inactive
same,outcome,[7],inactive
same,outcome,[8],inactive
same,AC50,[9],5 µM (active)
same,AC50,[10],7.41 µM (active)
same,outcome,[11],inactive
same,outcome,[12],inactive
same,outcome,[13],inactive
same,outcome,[14],inactive
same,outcome,[15],inactive
same,outcome,[16],inactive
same,outcome,[17],inactive
same,outcome,[18],inactive
same,outcome,[19],inactive
same,outcome,[20],inactive
CCCCCCCCCCCCCCCC[N+](C)(C)CC,AC50,[1],1.61 µM (active)
same,AC50,[2],6.02 µM (active)
same,AC50,[3],2.61 µM (active)
same,AC50,[4],1.88 µM (active)
same,outcome,[5],inactive
same,AC50,[6],2.19 µM (active)
same,AC50,[7],2.84 µM (active)
same,AC50,[8],3.16 µM (active)
same,AC50,[9],4.21 µM (active)
same,AC50,[10],0.447 µM (active)
same,outcome,[11],inactive
same,AC50,[12],1.49 µM (active)
same,AC50,[13],1.28 µM (active)
same,AC50,[14],1.89 µM (active)
same,AC50,[15],3.45 µM (active)
same,AC50,[16],4.94 µM (active)
same,AC50,[17],1.82 µM (active)
same,AC50,[18],1.53 µM (active)
same,AC50,[19],4.6 µM (active)
same,AC50,[20],2.96 µM (active)
CCOc1nc(F)cc2nc(S(=O)(=O)Nc3c(Cl)cccc3C(=O)OC)nn12,outcome,[1],inactive
same,outcome,[2],inactive
same,outcome,[3],inactive
same,outcome,[4],inactive
same,outcome,[5],inactive
same,outcome,[6],inactive
same,outcome,[7],inactive
same,outcome,[8],inactive
same,outcome,[9],inactive
same,outcome,[10],inactive
same,outcome,[11],inactive
same,outcome,[12],inactive
same,outcome,[13],inactive
same,outcome,[14],inactive
same,outcome,[15],inactive
same,outcome,[16],inactive
same,outcome,[17],inactive
same,outcome,[18],inactive
same,outcome,[19],inactive
same,outcome,[20],inactive
CCCCC(CC)COC(=O)c1ccccc1O (stereo not given),outcome,[1],inactive
same,outcome,[2],inactive
same,outcome,[3],inactive
same,outcome,[4],inactive
same,outcome,[5],inactive
same,outcome,[6],inactive
same,AC50,[7],16.4 µM (active)
same,outcome,[8],inactive
same,outcome,[9],inactive
same,AC50,[10],6.81 µM (active)
same,outcome,[11],inactive
same,AC50,[12],13.2 µM (active)
same,AC50,[13],14.4 µM (active)
same,AC50,[14],12.8 µM (active)
same,AC50,[15],15 µM (active)
same,AC50,[16],17.8 µM (active)
same,AC50,[17],14.6 µM (active)
same,AC50,[18],7.32 µM (active)
same,outcome,[19],inactive
same,outcome,[20],inactive
C#CC1(O)CC[C@H]2[C@@H]3CCC4=CCCC[C@@H]4[C@H]3CC[C@@]21C (stereo not given in full),AC50,[1],8.11 µM (active)
same,AC50,[2],20 µM (active)
same,AC50,[3],20 µM (active)
same,AC50,[4],31 µM (active)
same,AC50,[5],20 µM (active)
same,AC50,[6],20 µM (active)
same,AC50,[7],34.4 µM (active)
same,AC50,[8],20 µM (active)
same,AC50,[9],29.4 µM (active)
same,AC50,[10],34.4 µM (active)
same,AC50,[11],20 µM (active)
same,AC50,[12],30 µM (active)
same,AC50,[13],35.2 µM (active)
same,AC50,[14],33 µM (active)
same,AC50,[15],35 µM (active)
same,AC50,[16],37.5 µM (active)
same,AC50,[17],37.5 µM (active)
same,AC50,[18],36.7 µM (active)
same,AC50,[19],13.6 µM (active)
same,AC50,[20],34 µM (active)
CCCCC(CC)COCC1CO1 (stereo not given),outcome,[1],inactive
same,outcome,[2],inactive
same,outcome,[3],inactive
same,outcome,[4],inactive
same,outcome,[5],inactive
same,outcome,[6],inactive
same,outcome,[7],inactive
same,outcome,[8],inactive
same,outcome,[9],inactive
same,outcome,[10],inactive
same,outcome,[11],inactive
same,outcome,[12],inactive
same,outcome,[13],inactive
same,outcome,[14],inactive
same,outcome,[15],inactive
same,outcome,[16],inactive
same,outcome,[17],inactive
same,outcome,[18],inactive
same,outcome,[19],inactive
same,outcome,[20],inactive
CCCCNc1ccc(NCCCC)c2c1C(=O)c1ccccc1C2=O,outcome,[1],inactive
same,outcome,[2],inactive
same,outcome,[3],inactive
same,outcome,[4],inactive
same,outcome,[5],inactive
same,outcome,[6],inactive
same,outcome,[7],inactive
same,outcome,[8],inactive
same,outcome,[9],inactive
same,AC50,[10],3.46 µM (active)
same,outcome,[11],inactive
same,outcome,[12],inactive
same,outcome,[13],inactive
same,outcome,[14],inactive
same,outcome,[15],inactive
same,outcome,[16],inactive
same,outcome,[17],inactive
same,outcome,[18],inactive
same,outcome,[19],inactive
same,outcome,[20],inactive
CCCCC/C=C\C/C=C\CCCCCCCC(=O)OC,AC50,[1],14.4 µM (active)
same,AC50,[2],31.1 µM (active)
same,outcome,[3],inactive
same,AC50,[4],31.7 µM (active)
same,outcome,[5],inactive
same,AC50,[6],11.4 µM (active)
same,AC50,[7],33.5 µM (active)
same,AC50,[8],28.7 µM (active)
same,AC50,[9],21.6 µM (active)
same,AC50,[10],27.8 µM (active)
same,outcome,[11],inactive
same,AC50,[12],26.5 µM (active)
same,AC50,[13],31.5 µM (active)
same,AC50,[14],29.3 µM (active)
same,AC50,[15],35.3 µM (active)
same,AC50,[16],33.4 µM (active)
same,AC50,[17],26.9 µM (active)
same,AC50,[18],28.9 µM (active)
same,AC50,[19],31.4 µM (active)
same,AC50,[20],29 µM (active)
